Measured values from PubChem BioAssay.
The source made the active and inactive calls.

What was measured:
[1] = system: Plasmodium falciparum Sir2 (PF13_0152, Sir2A); experiment: pfSir2 binders on small-molecule microarrays, primary screen, biochemical, small-molecule microarray, 635 nm fluorescence (AID 1098); details: small-molecule microarray binding, fluorescence 635 nm; higher = more signal;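 note: score merges spot fluorescence intensity with its signal-to-noise ratio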
[2] = small-molecule microarray binders of probe aDKK1, primary screen, biochemical, biotinylated probe, 635/667 nm fluorescence (AID 1099); details: higher = more signal;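 note: score merges 667nm spot fluorescence with signal to noise across triplicate slides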
[3] = small-molecule microarray binders of probe aCHRDL2, primary screen, biochemical, biotinylated probe, 635/667 nm fluorescence (AID 1100); details: higher = more signal
[4] = splicing luciferase reporter signal modulators, primary screen, spliceosome inhibition project, cell-based, HEK293, splice +/- reporter (AID 1101); details: luminescence, 24 h, higher = more signal, called active from +8 up or from −8 down;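 note: HEK293 cells carrying a splicing-competent luciferase reporter gene; test concentration not given here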
[5] = molecular target: Fibroblast growth factor 10 (Homo sapiens) (UniProt O15520); experiment: FGF10 binders on small-molecule microarrays, primary screen, biochemical, small-molecule microarray, 635 nm fluorescence (AID 1102); details: FGF10 binding, fluorescence 635 nm, higher = more signal
Chain of Fibroblast growth factor 10 (Homo sapiens) (O15520 whole entry, looked up): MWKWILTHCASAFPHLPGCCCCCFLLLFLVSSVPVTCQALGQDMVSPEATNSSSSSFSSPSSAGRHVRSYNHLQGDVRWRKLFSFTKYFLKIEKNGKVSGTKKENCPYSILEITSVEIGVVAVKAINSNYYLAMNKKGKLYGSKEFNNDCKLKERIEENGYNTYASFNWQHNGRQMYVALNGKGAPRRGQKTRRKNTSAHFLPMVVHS

[6] = system: glycogen synthase kinase-3 (GSK3A per assay name; protocol says GSK3B); experiment: GSK3 binders on small-molecule microarrays, primary screen, biochemical, small-molecule microarray, 635 nm fluorescence, GSK3A (AID 1103); details: small-molecule microarray binding, fluorescence 635 nm; higher = more signal; note: the record names both GSK3A and GSK3B
[7] = molecular target: Epidermal growth factor receptor (Homo sapiens) (UniProt P00533); experiment: EGFR binders on small-molecule microarrays, primary screen, biochemical, small-molecule microarray, 635 nm fluorescence (AID 1104); details: EGFR binding, higher = more signal;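 note: score merges 667 nm emission intensity with spot signal to noise over triplicate slides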
Chain of Epidermal growth factor receptor (Homo sapiens) (P00533 whole entry, looked up): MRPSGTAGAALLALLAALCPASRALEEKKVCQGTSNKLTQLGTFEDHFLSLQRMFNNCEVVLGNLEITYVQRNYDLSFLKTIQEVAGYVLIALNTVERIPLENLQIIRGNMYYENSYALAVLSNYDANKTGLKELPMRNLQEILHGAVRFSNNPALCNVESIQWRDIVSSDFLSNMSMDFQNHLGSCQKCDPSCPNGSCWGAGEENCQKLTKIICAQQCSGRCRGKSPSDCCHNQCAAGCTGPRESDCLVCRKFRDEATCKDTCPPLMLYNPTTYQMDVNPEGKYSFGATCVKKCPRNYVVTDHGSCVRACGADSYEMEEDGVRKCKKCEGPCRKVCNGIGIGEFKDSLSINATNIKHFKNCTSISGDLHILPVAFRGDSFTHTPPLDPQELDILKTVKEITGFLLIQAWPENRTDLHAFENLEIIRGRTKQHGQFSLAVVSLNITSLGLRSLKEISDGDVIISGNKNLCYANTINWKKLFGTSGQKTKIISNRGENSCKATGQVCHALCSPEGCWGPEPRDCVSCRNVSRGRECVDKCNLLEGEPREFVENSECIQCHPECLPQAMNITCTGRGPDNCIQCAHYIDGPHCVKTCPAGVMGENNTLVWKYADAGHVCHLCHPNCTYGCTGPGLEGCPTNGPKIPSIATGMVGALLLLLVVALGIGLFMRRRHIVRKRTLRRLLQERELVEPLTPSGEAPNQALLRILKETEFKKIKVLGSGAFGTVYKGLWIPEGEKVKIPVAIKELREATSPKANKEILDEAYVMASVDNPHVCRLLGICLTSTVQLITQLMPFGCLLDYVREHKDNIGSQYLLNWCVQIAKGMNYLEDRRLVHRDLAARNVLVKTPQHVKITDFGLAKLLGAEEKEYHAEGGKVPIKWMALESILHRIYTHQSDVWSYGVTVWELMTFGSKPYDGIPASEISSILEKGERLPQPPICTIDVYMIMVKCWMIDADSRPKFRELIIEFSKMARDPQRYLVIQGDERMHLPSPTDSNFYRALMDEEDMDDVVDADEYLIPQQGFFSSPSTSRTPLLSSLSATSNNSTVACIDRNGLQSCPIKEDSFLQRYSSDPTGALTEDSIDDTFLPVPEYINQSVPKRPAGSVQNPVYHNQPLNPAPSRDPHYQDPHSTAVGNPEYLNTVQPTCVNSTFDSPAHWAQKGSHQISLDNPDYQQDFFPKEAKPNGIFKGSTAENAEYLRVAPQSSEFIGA

[8] = molecular target: Follistatin-related protein 3 (Homo sapiens) (UniProt O95633); experiment: FSTL3 binders on small-molecule microarrays, primary screen, biochemical, small-molecule microarray, 635 nm fluorescence (AID 1105); details: FSTL3 binding, higher = more signal;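 note: score merges emission near 667 nm and signal to noise per printed spot across three slides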
Chain of Follistatin-related protein 3 (Homo sapiens) (O95633 whole entry, looked up): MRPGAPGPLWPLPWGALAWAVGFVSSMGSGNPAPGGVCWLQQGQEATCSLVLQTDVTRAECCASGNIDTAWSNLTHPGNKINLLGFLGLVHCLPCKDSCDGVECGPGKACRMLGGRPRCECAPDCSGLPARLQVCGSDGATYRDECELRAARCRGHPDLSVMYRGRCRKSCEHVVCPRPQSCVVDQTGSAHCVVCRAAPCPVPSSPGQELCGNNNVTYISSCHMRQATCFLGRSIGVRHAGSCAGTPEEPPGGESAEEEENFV

[9] = molecular target: Dickkopf-related protein 1 (Homo sapiens) (UniProt O94907); experiment: DKK1 binders on small-molecule microarrays, primary screen, biochemical, small-molecule microarray, 635 nm fluorescence scan (AID 1106); details: DKK1 binding, higher = more signal;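 note: score merges emission near 667 nm with signal to noise over three replicate slides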
Chain of Dickkopf-related protein 1 (Homo sapiens) (O94907 whole entry, looked up): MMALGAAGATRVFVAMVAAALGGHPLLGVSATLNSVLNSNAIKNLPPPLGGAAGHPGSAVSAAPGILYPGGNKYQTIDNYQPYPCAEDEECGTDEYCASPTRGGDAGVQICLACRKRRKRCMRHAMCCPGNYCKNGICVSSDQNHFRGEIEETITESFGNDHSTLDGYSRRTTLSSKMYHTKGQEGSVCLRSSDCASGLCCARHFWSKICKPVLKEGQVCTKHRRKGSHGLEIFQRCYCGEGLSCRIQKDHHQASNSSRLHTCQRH

[10] = system: Inhibin beta A chain (activin A); experiment: INHBA (activin A) binders on microarrays, primary screen, biochemical, small-molecule microarray, 635 nm fluorescence scan (AID 1107); details: small-molecule microarray binding, higher = more signal;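 note: mouse activin A protein probed at 4.33 µg/mL on printed slides; score merges bound-protein fluorescence near 667 nm with spot signal-to-noise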
[11] = system: Human papillomavirus type 1a protein E7 (residues 44-93); experiment: HPV1a E7 fragment binders on microarrays, primary screen, biochemical, small-molecule microarray, residues 44-93, 635 nm fluorescence (AID 1108); details: small-molecule microarray binding, fluorescence 635 nm; higher = more signal;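 note: E7 fragment applied at 1 µg/mL in TBST for 1 h at 4 C; score combines spot fluorescence with its signal to noise ratio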
[12] = modulators of HCV replicon luciferase signal, primary screen, HCV replication inhibitor project, Huh7 cells, luciferase reporter (AID 1109); details: 48 h, higher = more signal;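 note: huh7 hepatoma cells harbouring a luciferase neomycin HCV replicon reporter; luciferase luminescence as measure of HCV replicon replication; test concentration not given here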
[13] = molecular target: Left-right determination factor 2 (Homo sapiens) (UniProt O00292); experiment: LEFTY2 binders on small-molecule microarrays, primary screen, biochemical, small-molecule microarray, 635 nm fluorescence scan (AID 1110); details: LEFTY2 binding, higher = more signal
Chain of Left-right determination factor 2 (Homo sapiens) (O00292 whole entry, looked up): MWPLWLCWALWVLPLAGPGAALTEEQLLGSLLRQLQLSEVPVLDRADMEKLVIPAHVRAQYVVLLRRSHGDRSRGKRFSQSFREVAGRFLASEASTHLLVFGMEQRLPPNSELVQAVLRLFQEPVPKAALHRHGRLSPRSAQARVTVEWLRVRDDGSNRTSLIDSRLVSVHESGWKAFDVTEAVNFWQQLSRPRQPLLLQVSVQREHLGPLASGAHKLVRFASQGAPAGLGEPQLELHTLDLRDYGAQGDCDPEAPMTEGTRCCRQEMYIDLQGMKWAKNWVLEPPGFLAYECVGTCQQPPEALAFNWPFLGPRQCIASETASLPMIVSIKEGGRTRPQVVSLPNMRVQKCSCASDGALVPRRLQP

[14] = molecular target: Calmodulin-1 (Homo sapiens) (UniProt P0DP23); experiment: CALM1 binders on microarrays, EGTA buffer, profiling panel, biochemical, small-molecule microarray, Cy5-labelled CALM1 (AID 1111); details: Cy5-CALM1 binding fluorescence, higher = more signal;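 note: labelled calmodulin applied in Tris saline Tween buffer holding calcium plus EGTA and DTT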
[15] = molecular target: Calmodulin-1 (Homo sapiens) (UniProt P0DP23); experiment: calcium-bound CALM1 binders on microarrays, profiling panel, artefact control for SMM control-protein annotation, biochemical, small-molecule microarray, Cy5-labelled CALM1, plus calcium (AID 1112); details: Cy5-CALM1 binding fluorescence, higher = more signal;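 note: score merges spot fluorescence with signal to noise from triplicate slides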
[16] = small-molecule microarray binders of probe aWnt5a, primary screen, biochemical, biotinylated probe, 635/667 nm fluorescence (AID 1113); details: higher = more signal;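 note: score merges 667 nm fluorescence intensity with signal-to-noise per printed feature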
[17] = small-molecule microarray binders of probe aShh, primary screen, biochemical, biotinylated probe, 635/667 nm fluorescence (AID 1114); details: higher = more signal;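 note: probe is biotin-labelled aShh protein from a stem cell growth factor screen; measures binding of labelled protein to compounds printed on the slide; score merges feature fluorescence at 667 nm with signal-to-noise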
[18] = small-molecule microarray binders of probe aNog, primary screen, biochemical, biotinylated probe, 635/667 nm fluorescence (AID 1115); details: higher = more signal;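 note: probe is biotinylated aNog protein used at 0.15 µg/mL for 1 h at 4 C; z-score combines 667 nm fluorescence of each spot with its signal to noise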
[19] = molecular target: Torsin-1A-interacting protein 1 (Homo sapiens) (UniProt Q5JTV8); experiment: LAP1 binders from COS7 cell lysate, primary screen, small-molecule microarray, 635/667 nm fluorescence (AID 1116); details: COS7-hLAP1 lysate binding, 635 nm fluorescence, higher = more signal
Chain of Torsin-1A-interacting protein 1 (Homo sapiens) (Q5JTV8 whole entry, looked up): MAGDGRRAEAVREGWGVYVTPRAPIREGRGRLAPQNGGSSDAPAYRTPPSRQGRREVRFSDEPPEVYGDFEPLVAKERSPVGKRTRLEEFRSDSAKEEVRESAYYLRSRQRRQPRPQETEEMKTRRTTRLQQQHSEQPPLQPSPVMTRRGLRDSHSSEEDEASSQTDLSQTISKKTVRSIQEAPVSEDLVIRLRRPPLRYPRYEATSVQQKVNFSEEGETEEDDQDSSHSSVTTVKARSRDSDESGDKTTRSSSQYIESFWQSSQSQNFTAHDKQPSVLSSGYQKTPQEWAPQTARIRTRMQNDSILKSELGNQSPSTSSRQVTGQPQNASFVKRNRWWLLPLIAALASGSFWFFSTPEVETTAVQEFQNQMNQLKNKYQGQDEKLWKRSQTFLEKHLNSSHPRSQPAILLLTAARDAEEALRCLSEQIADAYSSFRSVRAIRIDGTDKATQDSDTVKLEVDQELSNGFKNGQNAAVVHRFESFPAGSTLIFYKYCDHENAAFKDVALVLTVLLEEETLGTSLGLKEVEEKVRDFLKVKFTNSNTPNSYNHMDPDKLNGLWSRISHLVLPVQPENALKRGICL

[20] = molecular target: Alpha-bungarotoxin (Bungarus multicinctus) (UniProt P60615); experiment: alpha-bungarotoxin binders on microarray, profiling panel, artefact control for SMM control protein annotation, biochemical, small-molecule microarray, Alexa647 label, 635/667 nm fluorescence (AID 1117); details: alpha-BTX-A647 binding fluorescence, higher = more signal
Chain of Alpha-bungarotoxin (Bungarus multicinctus) (P60615 whole entry, looked up): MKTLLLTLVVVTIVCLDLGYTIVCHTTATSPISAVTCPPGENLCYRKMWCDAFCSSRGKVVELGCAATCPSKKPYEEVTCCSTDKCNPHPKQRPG

Row | SMILES | composite z-score [1] | composite z-score [2] | composite z-score [3] | z-score [4] | composite z-score [5] | composite z-score [6] | composite z-score [7] | composite z-score [8] | composite z-score [9] | composite z-score [10] | composite z-score [11] | z-score [12] | composite z-score [13] | composite z-score [14] | composite z-score [15] | composite z-score [16] | composite z-score [17] | composite z-score [18] | composite z-score [19] | composite z-score [20]
1 | CCCCCCc1nc(-c2ccc(OC)nc2)c(C)c2c1[Si](C(C)C)(C(C)C)OC2 | -0.299 | -0.202 | -0.358 | -2 (inactive) | -0.168 | -0.264 | 0.218 | 0.565 | 1.03 | 0.444 | -0.329 | -0.603 | 0.445 | -0.0398 | -0.257 | -0.0462 | -0.154 | -0.129 | -0.391 | -0.304
2 | CC(C)C[C@@H]1NC(=O)[C@@H]2C[C@H](C(=O)NCCCCCCNC(=O)CS)[C@H](c3ccc(O)cc3)N2C1=O | 1.57 | -0.0965 | 0.254 | -1.1 (inactive) | 1.45 | 1.26 | 0.672 | 1.47 | 1.27 | -0.0334 | 1.48 | 0.388 | 0.734 | 1.06 | 0.152 | -0.0495 | -0.0211 | 0.693 | 0.469 | 1.76
3 | CN1C(=O)C2C(C1=O)C1C=C(CCCO)C2C(C2CC2)N1C (stereo not given) | 0.264 | 0.0917 | 0.38 | -0.89 (inactive) | -0.158 | -0.83 | 0.0501 | -0.694 | -0.741 | 0.411 | -0.524 | 0.669 | -0.151 | 0.394 | 0.535 | -0.328 | 0.0062 | -0.0477 | 2.83 | -0.685
4 | O=C1NC(=O)C2C1C=CC(C(O)C(O)CO)N2Nc1ccccn1 (stereo not given) | 0.0854 | -0.191 | -0.104 | -0.396 (inactive) | 0.183 | 0.335 | 0.386 | 0.178 | 0.173 | 0.0473 | 0.492 | 0.538 | 0.322 | 0.339 | -0.635 | 0.0502 | -0.0035 | -0.201 | 0.0465 | 0.315
5 | Cc1c(NC(=O)/C(C#N)=C/C=C/c2ccc([N+](=O)[O-])cc2)c(=O)n(-c2ccccc2)n1C | 1.18 | 1.24 | 0.761 | 0.652 (inactive) | 1.19 | 1.15 | 0.404 | 1.21 | 0.534 | 0.256 | 0.572 | -1.71 | 0.328 | 1.97 | 0.72 | -0.0792 | -0.0769 | 0.457 | 1.37 | 1.13
6 | CC(C)Cc1ccc(CN2CC[C@@H](NC(=O)c3ccccc3)C2)cc1 | 0.934 | -0.357 | 0.0383 | 1.03 (inactive) | -0.75 | -1.11 | -0.381 | -0.647 | -0.0332 | 0.631 | -0.979 | -4.02 | 0.0756 | -0.816 | -0.524 | -0.159 | -0.345 | -0.367 | 0.367 | 1.01
7 | CC(C)N1CC=CC23O[C@@H]4/C=C\CCCOC(=O)C4[C@H]2C(=O)N(C(C)CO)[C@@H]3C1=O (stereo not given in full) | 0.748 | -0.4 | 0.44 | -1.09 (inactive) | -0.663 | -1.02 | -0.962 | -0.849 | -1.35 | 0.493 | -0.7 | 0.314 | -0.794 | -0.814 | -0.242 | -0.308 | -0.167 | -0.356 | -0.401 | -0.393
8 | COCCCNC(=O)[C@@]1(CCC(=O)OC(C)(C)C)N=C(c2ccc(OCCCO)cc2)O[C@H]1c1ccccc1 | 1.06 | 0.96 | 1.02 | -0.187 (inactive) | 0.638 | -0.505 | -0.266 | 0.297 | -0.538 | 0.701 | 1.37 | -0.618 | -0.926 | 1.1 | 0.783 | -0.0566 | 0.123 | 1.83 | 1.49 | 1.32
9 | O=C1C2C=CC(C(O)C(c3ccccc3)c3ccccc3)N(Nc3ccccc3F)C2C(=O)N1c1ccccc1 (stereo not given) | 0.802 | 0.632 | 0.786 | 0.34 (inactive) | 1.38 | 1.32 | 0.292 | 1.39 | 0.0465 | 0.875 | 1.45 | -0.942 | 0.407 | 1.04 | 0.713 | 0.0182 | 0.108 | 0.686 | 0.855 | 0.451
10 | O=C1C2C=CC(C(O)C3CC=CCC3)N(Nc3ccc([N+](=O)[O-])cc3)C2C(=O)N1c1ccccc1 (stereo not given) | 0.811 | 1.47 | 1.03 | 0.809 (inactive) | 1 | 1.1 | 0.619 | 1.44 | 0.386 | 1.2 | 0.34 | 0.276 | 0.485 | 1.76 | -0.0685 | 0.22 | 0.262 | 1.39 | 1.75 | 1.87
11 | O=C1O[C@H](c2ccccc2)[C@H](c2ccccc2)N2[C@H]1[C@@H](C(=O)O)[C@]1(C(=O)Nc3ccccc31)[C@H]2c1ccc(OCCO)cc1 | 0.975 | -0.0668 | -0.0097 | -0.749 (inactive) | 0.141 | -0.0583 | -0.055 | 0.0497 | -0.449 | 0.601 | 1.45 | 0.042 | -0.242 | 1.58 | 0.5 | -0.0977 | -0.187 | -0.574 | 0.811 | 0.968
12 | C=CC[C@]12N=C(c3ccc(OCCCO)cc3)O[C@H]1c1ccccc1N(CCC)C2=O | 1.18 | 0.43 | 0.693 | -0.391 (inactive) | 1.11 | 1.25 | 0.37 | 1.11 | 0.277 | 1.3 | 0.685 | -1.99 | 0.546 | 0.117 | -0.267 | 0.0344 | 0.187 | 0.993 | 1.46 | 0.666
13 | O=C1NC(=O)C2C1C=CC(C(O)C(c1ccccc1)c1ccccc1)N2Nc1ccccn1 (stereo not given) | 0.737 | 1.25 | 1.15 | 0.864 (inactive) | 0.909 | -0.145 | 0.457 | 0.503 | 0.593 | 1.32 | -1.31 | -0.246 | 0.702 | -0.67 | 0.295 | 0.278 | -0.119 | 0.328 | 1.63 | -0.143
14 | Cc1ccc(S(=O)(=O)N2[C@@H](c3ccccc3)C(C(=O)O)=CC[C@H]2c2ccc(F)cc2)cc1 | -0.434 | -0.224 | 0.633 | -0.207 (inactive) | 0.876 | 1.08 | -0.882 | 0.489 | -0.757 | -1.32 | 1.46 | -0.547 | -1.25 | -0.599 | -0.388 | 0.108 | -0.291 | 0.325 | 1.94 | 1.18
15 | CC[C@@H](O[Si](C#C[Si](C(C)C)(C(C)C)C(C)C)(C(C)C)C(C)C)c1cn([C@H](CO)Cc2ccccc2)nn1 | 0.954 | -0.331 | -0.592 | 0.131 (inactive) | 0.675 | 0.566 | 0.236 | 0.675 | 0.39 | -0.092 | 1.02 | -0.126 | 0.498 | 0.229 | -0.24 | -0.148 | -0.0769 | 0.184 | 0.739 | 0.167
16 | COCCCNC(=O)[C@]1(Cc2ccccc2N=[N+]=[N-])N=C(c2ccc(OCCCO)cc2)O[C@@H]1c1ccccc1 | 1.5 | 1.23 | 1.28 | 1.08 (inactive) | 0.612 | 1.25 | -0.137 | 0.597 | -0.425 | 0.97 | 0.565 | -1.69 | -0.263 | 2.24 | 0.908 | -0.118 | 0.0638 | -0.661 | 1.69 | 2.32
